# Bioassay records as filed in PubChem BioAssay.
# Sm TGR block – qHTS Assay for the Inhibitors of Schistosoma Mansoni Peroxiredoxins. purified TGR, DTNB reduction, TNB absorbance 405 nm. Potency, µM (titrated, usually from 114 µM), actives largely listed as inhibitors. 3% of 360,000 active. AID 485364, 2010; note: nearly all actives have a fitted effect of over 60% in size
#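 TGR 20 nM + NADPH 100 uM (dispensed conc.), cpd preinc 15 min RT; start with NADPH (500 uM addition) then DTNB (15 mM addition). Kinetic TNB absorbance, 405 nm filter. Four-parameter Hill fit across titration.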
# AMA1 RON2 block – qHTS for Inhibitors of AMA1-RON; Towards Development of Antimalarial Drug Lead: Primary Screen; Potency, µM (top dose mostly 58.2 µM), usual class: inhibitors; AID 720542, 2013; 0.2% of 360,000 active; Plasmodium falciparum AMA1 (3D7) - RON2 peptide interaction; AlphaScreen AMA1-biotinylated RON2 peptide binding; note: nearly all actives have a fitted effect of over 45% in size
#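 AMA1 (3D7) with his tag at 25 nM final met compounds first, then biotinylated RON2 peptide at 25 nM; detection used donor plus acceptor beads, 10 µg/mL apiece, read by AlphaScreen after 30 min at room temperature.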
# TbPYK inhibitor – qHTS of Trypanosoma Brucei Inhibitors; 0.12% of 410,000 active; TbPYK enzyme, Kinase-Glo Plus ATP luminescence, 45 min; Potency, µM (top dose mostly 76.8 µM), most hits filed as inhibitors; pyruvate kinase (Trypanosoma brucei), Q57TT1; note: nearly all actives have a fitted effect of over 50% in size
#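 Assay buffer: 50 mM TEA pH 7.2, 100 mM KCl, 10 mM MgCl2, 0.05% BSA, 0.01% Tween-20. Pyruvate kinase from T. brucei plus substrate met compound, then ADP (130 uM final). Luminescence was read post 45 min RT.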
# RE007 growth inh – qHTS Assay for Inhibitors of the HIV-1 protein Vpr | 0.21% of 360,000 active | S. pombe RE007 Vpr strain, BacTiter-Glo ATP luminescence, 24 h | Potency, µM (highest dose often 92.2 µM), most hits filed as inhibitors; active = well fitted falling curve with a large enough effect; inconclusive = small, poorly fitted or top-dose-only effect; inactive = no such curve, though single readings can be large or run the other way; note: nearly all actives have a fitted effect of over 50% in size
#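 Fission yeast strain RE007, carrying one chromosomally integrated HIV-1 vpr copy, was seeded at OD 0.01 in PMG+AL medium with 23 nL pinned compound. After 24 h at 30 °C and 99% humidity, viability was read by BacTiter-Glo luminescence.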
# LmPK inh – qHTS Assay for Inhibitors of Leishmania Mexicana Pyruvate Kinase (LmPK). 0.37% of 290,000 active. AID 1721, 2009. purified LmPK, Kinase-Glo ATP luminescence, 1 h. Potency, µM (top dose mostly 57.5 µM), hits mostly inhibitors. Q27686
# Target sequence (Q27686 whole entry, looked up): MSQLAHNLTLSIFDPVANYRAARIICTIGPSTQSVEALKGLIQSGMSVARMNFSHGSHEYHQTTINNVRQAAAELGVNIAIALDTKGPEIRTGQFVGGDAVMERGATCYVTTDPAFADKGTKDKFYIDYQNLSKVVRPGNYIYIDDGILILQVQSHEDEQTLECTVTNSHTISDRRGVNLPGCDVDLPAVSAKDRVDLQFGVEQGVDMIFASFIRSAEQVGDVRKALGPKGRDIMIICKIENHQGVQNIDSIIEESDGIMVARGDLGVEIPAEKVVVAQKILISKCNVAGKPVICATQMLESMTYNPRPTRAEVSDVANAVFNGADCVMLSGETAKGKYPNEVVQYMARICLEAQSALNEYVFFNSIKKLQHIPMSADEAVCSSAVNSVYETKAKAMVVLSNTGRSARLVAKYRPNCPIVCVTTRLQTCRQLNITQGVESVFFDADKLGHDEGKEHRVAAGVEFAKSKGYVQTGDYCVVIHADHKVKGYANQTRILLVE
#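 qHTS format; LmPK 0.1 nM; substrates PEP 0.5 mM and ADP 0.1 mM. One-hour room-temperature incubation, then coupled luciferase luminescence; 0.5 nM enzyme wells mark activation.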
# A number is an active result; i = inactive; ? = inconclusive; nt = no result shown; [ ] = remark or other dose. An excerpt weighted towards active compounds, which were near 3.2% of everything screened. Unless noted, calls come from the whole dose curve; as a rule, active = well fitted curve in the direction sought with a large enough effect; inconclusive = small, poorly fitted or top-dose-only effect, or another doubt; inactive = no such curve, though single readings can be large; an effect the other way counts as inactive or inconclusive.
SMILES,Sm TGR block,AMA1 RON2 block,TbPYK inhibitor,RE007 growth inh,LmPK inh
COCCN=c1scc(-c2ccco2)n1/N=C/c1ccc(O)c(O)c1O,13µM,i,?,i,i
N#CCCn1cc(C=C2C(=O)NC(=O)NC2=O)c(-c2ccccc2)n1,i,i,?,i,i
COc1ccc(C(CNC(=O)c2cc(C)oc2C)N2CCOCC2)cc1 (stereo not drawn),28µM,i,i,i,i
CCOc1ccc(-c2ccc(SCC(=O)Nc3nnc(CC)s3)nn2)cc1,i,i,i,i,i
C/C(=C\c1cc2ccccc2o1)C1Nc2cccc3cccc(c23)N1,12.6µM,nt,i,nt,nt
Cc1ccc(S(=O)(=O)NCC(=O)NCC(=O)NC(C)c2ccccc2Br)cc1C (stereo not drawn),i,i,i,i,i
Cc1ccc(CN(C)C(=O)c2cc(Br)c(Br)s2)o1,50µM,i,i,?,i
COc1ccc(-c2sc3cc(OC)c(OC)cc3c2C#CC2(O)CCCCC2)cc1,8.9µM,i,i,i,nt
Cc1nc2ccccc2c2nc3ccccc3n12,i,i,i,?,i
O=C(CSC1=NS(=O)(=O)c2ccccc21)Nc1ccccc1,2.5µM,i,?,i,22µM
CCOc1ccccc1/C=C/C(=O)NCC(=O)N1CCC(N(C)C2CCCCC2C)CC1 (stereo not drawn),6.3µM,i,i,i,i
Cc1cc2c(c(=O)n1Cc1cccnc1)C(Cc1ccccc1)C(C#N)=C(N)O2 (stereo not drawn),i,i,i,i,i
Cc1[nH]c2ccccc2c1C(=O)CN1CC(C)OC(C)C1 (stereo not drawn),32µM,i,i,i,i
O=C(O)c1ccc(N/N=C/C(Br)=C/c2ccccc2)cc1,1.12µM,i,i,i,i
CCN(c1ccccc1)S(=O)(=O)c1ccc(Cl)c(NC(=O)COC(=O)c2cc(O)c3ccccc3c2O)c1,3.55µM,nt,nt,nt,i
O=[As](O)(O)c1ccc(N=Nc2ccc(O)cc2)cc1,50µM,i,i,nt,i
Cc1cc(NC(=O)CCCS(=O)(=O)c2nc(-c3cccs3)cc(C(F)(F)F)n2)no1,13µM,i,i,i,i
O=C(NCCc1nc2ccccc2[nH]1)c1ccco1,i,i,i,i,i
CCN1C(=O)[C@@H]2[C@@H](c3ccc(-c4ccc(F)cc4)c(OC)c3)N3CCCC[C@@]3(C(=O)OC)[C@@H]2C1=O,28µM,i,i,i,nt
O=C(O)CCS(=O)(=O)c1nc(-c2cccs2)cc(C(F)(F)F)n1,50µM,i,i,i,i
Cc1ccc2[nH]c(=O)c(CN(C(=O)c3cccc(Cl)c3)C(C)(C)C)cc2c1,i,nt,i,nt,nt
Cc1cc(Nc2cccc(Cl)c2)nc2ccc(NC(=O)COc3ccc(Cl)cc3)cc12,i,nt,i,nt,nt
CCOc1cccc(C(=O)NC(=S)Nc2cccnc2)c1,45µM,i[2.32 µM],i,i,i
Nc1nc(NC2CC2)c2ncn([C@H]3C=C[C@@H](CO)C3)c2n1,nt,nt,i,nt,nt
Cc1ccc(Cn2ccsc2=NC(=O)CCl)cc1,14µM,i,i,i,i
SMILES,Sm TGR block,AMA1 RON2 block,TbPYK inhibitor,RE007 growth inh,LmPK inh
COc1ccc(NC(=O)c2cccc3c(Br)cccc23)cc1,i,i,i,i,i
Cc1ccc(/C=N/NC(=O)c2ccc(-c3ccccc3)cc2)o1,i,i,i,i,i
CCN(CC)CCn1c(SCC(=O)NCc2ccco2)nc2c(sc3ccccc32)c1=O,32µM,i,i,i,i
CCCCN(CC)CCNC(=O)CCn1cnc2onc(-c3ccc(F)cc3)c2c1=O,i,nt,i,nt,nt
CCOCCc1nn2c(=O)cc(COC(=O)C(CC)c3ccccc3)nc2s1 (stereo not drawn),i,nt,i,nt,nt
O=C(CSc1nnc(CNC(=O)c2cccc(F)c2)n1-c1ccccc1)Nc1ccccc1F,i,nt,i,nt,nt
Cc1ccc(NC(=O)Cn2nc(C)n3cccc3c2=O)c(C)c1,i,nt,i,nt,nt
C=CCN1c2ccccc2[C@]23C[C@@H](C(=O)OC)N(S(=O)(=O)c4ccc(C)cc4)C2=NC(C(=O)OC)=C(C(=O)OC)[C@H]13,nt,nt,nt,nt,i[11.5 µM]
CCCCOC(=O)c1ccc(NC(=O)Cc2coc3c(C)c(C)ccc23)cc1,i,nt,i,nt,nt
COc1ccc(NC(=O)CC2NCCNC2=O)c(OC)c1 (stereo not drawn),i,nt,i,nt,nt
COc1cc(CN2CCN(C(=O)c3cccc4ccccc34)CC2)cc(OC)c1O,6.3µM,i,i,i,i
COc1cc(NC(=O)CCc2c(C)nn(-c3ccc(N4CCCCC4)nn3)c2C)cc(OC)c1OC,i,nt,i,nt,nt
CCCNC(=O)c1cc2c3ccccc3n(C)c2s1,i,i,i,i,i
O=C(/C=C/c1ccco1)N/C(=C\c1ccccc1)C(=O)NCCc1nc2ccccc2[nH]1,50µM,i,i,i,i
Cc1ccc(-c2nc(CS(=O)CC(=O)N3CCN(c4ccc(Cl)cc4)CC3)c(C)o2)cc1 (stereo not drawn),?,nt,i,nt,nt
O=C(O)C1Nc2c(Cl)cc(Cl)c(Cl)c2C2C=CCC12 (stereo not drawn),nt,i,i,i,nt
Cc1cn(S(=O)(=O)c2ccc(F)c(Cl)c2)cn1,i,nt,i,nt,nt
CCCCn1c(SCC(=O)NCc2ccco2)nc2ccccc2c1=O,i,i,i,i,i
CC(C)c1ccc(N2C(=O)NC(=O)/C(=C\c3cnc(-c4ccccc4)nc3)C2=O)cc1,11µM,i,i,i,i
O=C(CSC1=NS(=O)(=O)c2cc(F)ccc2N1)Nc1ccccc1,i,i,i,i,nt
NC(=O)c1c(NC(=O)CSc2nnc(Cc3ccccc3)n2Cc2ccco2)sc2c1CCC2,25µM,i,i,i,i
COc1ccc(C2/C=C\CN(CC(C)(C)C)CC(=O)N2Cc2ccc(F)cc2)cc1 (stereo not drawn),32µM,i,i,i,i
CCOc1cccc2cc(-c3nc4ccc(C(=O)O)cc4[nH]3)c(=O)oc12,i,nt,i,nt,nt
COc1cccc(CN2CCNC(=O)C2CC(=O)N(C)C2CCCCC2)c1 (stereo not drawn),45µM,i,i,i,i
Cc1c(O)c(=O)n(-c2ccccc2)n1C,11µM,i,i,i[18.4 µM],nt
SMILES,Sm TGR block,AMA1 RON2 block,TbPYK inhibitor,RE007 growth inh,LmPK inh
Cc1ccc(-n2ncc3c(NCc4ccco4)ncnc32)c(C)c1,40µM,i,i,i,i
Cn1c(N)c(C(=O)COC(=O)Cc2cccs2)c(=O)n(C)c1=O,nt,i,i,i,nt
COc1cccc(-c2nc(SCC(=O)Nc3ccc4c(c3)OCCO4)c(-c3ccc(C)cc3)[nH]2)c1,i,nt,i,nt,nt
CC(NC(=O)CCl)c1ccc(Cl)c(Cl)c1 (stereo not drawn),16µM,i,i,i,i
Cc1cccc(-n2nc3c(c2NC(=O)c2ccco2)CS(=O)C3)c1C (stereo not drawn),i,i,i,i,i
CCc1nc2ccc(C(=O)NCc3ccco3)cc2nc1CC,28.2µM,i,i,i,i
O=C1CC(c2ccc3c(c2)OCCO3)Oc2ccc([N+](=O)[O-])cc21 (stereo not drawn),89µM,i,i,i,i
